Test [1] is described as follows: NCI Yeast Anticancer Drug Screen. Data for the rad50 strain (AID 155).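 Note: 0% = growth of vehicle-only cultures of the same strain.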 The following applies: S. cerevisiae rad50 strain growth inhibition, active compounds read high. Put shortly:
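Yeast carrying a defined DNA repair defect were exposed to test compounds, and growth was compared with vehicle-treated controls to give percent inhibition.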

Test [2] can be described thus: NCI Yeast Anticancer Drug Screen. Data for the mec2-1 strain (AID 157). The following applies: S. cerevisiae mec2-1 strain, active compounds read high. Put shortly:
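mec2-1 yeast strain, carrying an alteration in DNA damage repair or cell cycle control, was exposed to compounds; growth inhibition was measured relative to vehicle-treated controls.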

The nature of test [3]: NCI Yeast Anticancer Drug Screen. Data for the sgs1 mgt1 strain (AID 161).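 Note: 0% = growth of cultures given vehicle only.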 The following applies: S. cerevisiae sgs1 mgt1 strain, active compounds read high. In short, it runs like this: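 This yeast growth screen uses a strain with defined DNA-repair lesions; compound-treated growth is compared with vehicle-treated growth.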
Test [4] is described as follows: NCI Yeast Anticancer Drug Screen. Data for the cln2 rad14 strain (AID 165).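 Note: 0% = growth equal to vehicle treated cultures.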 The following applies: S. cerevisiae cln2 rad14 strain, active compounds read high. In short, it runs like this:
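Yeast carrying cln2 and rad14 alterations (cell cycle control and DNA damage repair) were exposed to compounds. Growth inhibition was measured against vehicle-treated controls.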

A short description of test [5]: NCI Yeast Anticancer Drug Screen. Data for the bub3 strain (AID 167). The following applies: S. cerevisiae bub3 mutant strain, active compounds read high. Put shortly:
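Compounds were applied to a genetically altered yeast strain carrying a cell-cycle control defect. Growth inhibition was scored against vehicle-treated controls.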

Test [6] in a line: NCI Yeast Anticancer Drug Screen. Data for the mlh1 rad18 strain (AID 175). As to conditions: S. cerevisiae mlh1 rad18 strain growth inhibition, active compounds read high. In short, it runs like this:
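Growth inhibition of the yeast strain was measured after compound exposure and expressed relative to vehicle-treated controls. The strain carries defined defects in DNA damage repair.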

[7] abbreviates: at 5.0 µM (retest, dose inferred, filed as 0.5).
Where [8] appears, read: at 50.0 µM (retest, dose inferred, filed as 5.0).

The panel holds about 79,000 compounds, 15% with a hit somewhere; the sample as a whole holds those more often. Unmarked numbers belong to inactive results. Active and inactive are the calls of the source. Cut-off read from the data, not from the text of the source: active = growth inhibition above about 70%; inactive = the rest.

As to `c1ccc(-c2cccc(-c3ccccn3)n2)nc1`, the growth inhibition is 93% (active) in test [1] (setting [7]); 99% (active) in test [1] (setting [8]); 99.4% (active) in test [1] (at 50.0 µM); 74% (active) in test [2] (setting [7]); 99% (active) in test [2] (setting [8]); 99.7% (active) in test [2] (at 50.0 µM). The growth inhibition in test [3] (setting [7]) was 91% (active); in test [3] (setting [8]), 99% (active); in test [3] (at 50.0 µM) it was 99.5% (active); in test [4] (setting [7]), 81% (active); in test [4] (setting [8]), 99% (active); in test [4] (at 50.0 µM), 99.1% (active). Moreover, the growth inhibition in test [5] (setting [7]) was 96% (active); in test [5] (setting [8]) it was 99% (active); in test [5] (at 50.0 µM), 99.2% (active); in test [6] (setting [7]), 83% (active); in test [6] (setting [8]), 99% (active); in test [6] (at 50.0 µM), 99.5% (active).
As for `OC(c1cc(C23CC4CC(CC(C4)C2)C3)nc2c(Cl)cc(Cl)cc12)C1CCCCN1` (stereo not given), the growth inhibition in test [1] (setting [7]) is 99% (active); in test [1] (setting [8]), 98% (active); in test [1] (at 50.0 µM), 98.7% (active); in test [2] (setting [7]), 99% (active); in test [2] (setting [8]), 99% (active); in test [2] (at 50.0 µM), 98.8% (active). Besides, the growth inhibition is 99% (active) in test [3] (setting [7]); 99% (active) in test [3] (setting [8]); 68.9% in test [3] (at 50.0 µM); 99% (active) in test [4] (setting [7]); 98% (active) in test [4] (setting [8]); 99.1% (active) in test [4] (at 50.0 µM). Besides, the growth inhibition is 99% (active) in test [5] (setting [7]); 98% (active) in test [5] (setting [8]); 98.5% (active) in test [5] (at 50.0 µM); 99% (active) in test [6] (setting [7]); 98% (active) in test [6] (setting [8]); 98.8% (active) in test [6] (at 50.0 µM).
With `CCCCCCCCC(=O)OCCCC(CCC(CCC1CCCO1)OC(=O)CCCCCCCC)OC(=O)CCCCCCCC` (stereo not given), the growth inhibition in test [1] (setting [7]) is -19%; in test [1] (setting [8]) it was 10%; in test [1] (at 50.0 µM) it was 82.3% (active); in test [2] (setting [7]), 3%; in test [2] (setting [8]) it was 12%; in test [2] (at 50.0 µM), 37%. Besides, the growth inhibition in test [3] (setting [7]) is -12%; in test [3] (setting [8]), 33%; in test [3] (at 50.0 µM), 42.4%; in test [4] (setting [7]), -17%; in test [4] (setting [8]), 31%; in test [4] (at 50.0 µM), 14.3%. The growth inhibition was -7% in test [5] (setting [7]); 12% in test [5] (setting [8]); 29.8% in test [5] (at 50.0 µM); -2% in test [6] (setting [7]); 23% in test [6] (setting [8]); 62.4% in test [6] (at 50.0 µM).
Take `O=[N+]([O-])c1ccc2c(c1)Cc1ccccc1-2`: the growth inhibition in test [1] (setting [7]) was 15%; in test [1] (setting [8]), -11%; in test [1] (at 50.0 µM), 63.5%; in test [2] (setting [7]), -10%; in test [2] (setting [8]) it was -25%; in test [2] (at 50.0 µM) it was 9.35%. Also, the growth inhibition in test [3] (setting [7]) was 8%; in test [3] (setting [8]), 5%; in test [3] (at 50.0 µM) it was 25.2%; in test [4] (setting [7]), -2%; in test [4] (setting [8]) it was -20%; in test [4] (at 50.0 µM), -13.5%. Further, the growth inhibition in test [5] (setting [7]) is 0%; in test [5] (setting [8]), -59%; in test [5] (at 50.0 µM), -17.2%; in test [6] (setting [7]), 20%; in test [6] (setting [8]), 2%; in test [6] (at 50.0 µM), 67.2%.
For `S=C1SCN(Cc2cccs2)CN1Cc1cccs1`, the growth inhibition in test [1] (setting [7]) is 58%; in test [1] (setting [8]), 95% (active); in test [1] (at 50.0 µM) it was 71.2% (active); in test [2] (setting [7]), 42%; in test [2] (setting [8]), 96% (active); in test [2] (at 50.0 µM) it was 71.5% (active). In addition, the growth inhibition was 55% in test [3] (setting [7]); 99% (active) in test [3] (setting [8]); 77.7% (active) in test [3] (at 50.0 µM); 23% in test [4] (setting [7]); 73% (active) in test [4] (setting [8]); 30.4% in test [4] (at 50.0 µM). Besides, the growth inhibition in test [5] (setting [7]) is 37%; in test [5] (setting [8]), 91% (active); in test [5] (at 50.0 µM), 80.7% (active); in test [6] (setting [7]), 63%; in test [6] (setting [8]) it was 96% (active); in test [6] (at 50.0 µM) it was 74.7% (active).
For the compound `O=C(c1ccccc1)C(Br)[N+](=O)[O-]` (stereo not given), the growth inhibition is 99% (active) in test [1] (setting [7]); 99% (active) in test [1] (setting [8]); 99.7% (active) in test [1] (at 50.0 µM); 99% (active) in test [2] (setting [7]); 99% (active) in test [2] (setting [8]); 99.7% (active) in test [2] (at 50.0 µM). Further, the growth inhibition was 99% (active) in test [3] (setting [7]); 100% (active) in test [3] (setting [8]); 99.7% (active) in test [3] (at 50.0 µM); 93% (active) in test [4] (setting [7]); 99% (active) in test [4] (setting [8]); 99.7% (active) in test [4] (at 50.0 µM). Besides, the growth inhibition was 100% (active) in test [5] (setting [7]); 100% (active) in test [5] (setting [8]); 99.8% (active) in test [5] (at 50.0 µM); 99% (active) in test [6] (setting [7]); 99% (active) in test [6] (setting [8]); 99.7% (active) in test [6] (at 50.0 µM).
With `C[C@@]1(CO)[C@H](O)CC[C@@]2(C)[C@H]1CC[C@H]1C[C@@H]3C[C@@]12CC[C@@]3(O)COC(=O)CN`, the growth inhibition is 0% in test [1] (setting [7]); 65% in test [1] (setting [8]); 97.3% (active) in test [1] (at 50.0 µM); -1% in test [2] (setting [7]); 98% (active) in test [2] (setting [8]); 57.1% in test [2] (at 50.0 µM). Besides, the growth inhibition in test [3] (setting [7]) was -1%; in test [3] (setting [8]) it was 46%; in test [3] (at 50.0 µM), 61.6%; in test [4] (setting [7]) it was -12%; in test [4] (setting [8]), 49%; in test [4] (at 50.0 µM), 22.9%. Further, the growth inhibition in test [5] (setting [7]) is 11%; in test [5] (setting [8]), 33%; in test [5] (at 50.0 µM), 91.7% (active); in test [6] (setting [7]), 6%; in test [6] (setting [8]) it was 97% (active); in test [6] (at 50.0 µM), 93.8% (active).
Consider `CCCCCCCCCCCCCCCCCC[S+](C)CC` (stereo not given), for which the growth inhibition in test [1] (setting [7]) is 97% (active); in test [1] (setting [8]), 94% (active); in test [1] (at 50.0 µM) it was 90.2% (active); in test [2] (setting [7]), 99% (active); in test [2] (setting [8]), 98% (active); in test [2] (at 50.0 µM), 92.9% (active). In addition, the growth inhibition in test [3] (setting [7]) was 99% (active); in test [3] (setting [8]), 99% (active); in test [3] (at 50.0 µM), 92.9% (active); in test [4] (setting [7]), 98% (active); in test [4] (setting [8]), 98% (active); in test [4] (at 50.0 µM), 91.6% (active). Further, the growth inhibition is 99% (active) in test [5] (setting [7]); 98% (active) in test [5] (setting [8]); 91.5% (active) in test [5] (at 50.0 µM); 98% (active) in test [6] (setting [7]); 97% (active) in test [6] (setting [8]); 90.3% (active) in test [6] (at 50.0 µM).
For `O=C(CBr)c1ccc(OC(=O)c2ccccc2)cc1`, the growth inhibition was 97% (active) in test [1] (setting [7]); 99% (active) in test [1] (setting [8]); 45.3% in test [1] (at 50.0 µM); 100% (active) in test [2] (setting [7]); 99% (active) in test [2] (setting [8]); 13.1% in test [2] (at 50.0 µM). In addition, the growth inhibition is 100% (active) in test [3] (setting [7]); 100% (active) in test [3] (setting [8]); 18.4% in test [3] (at 50.0 µM); 44% in test [4] (setting [7]); 99% (active) in test [4] (setting [8]); -12.7% in test [4] (at 50.0 µM). The growth inhibition is 100% (active) in test [5] (setting [7]); 100% (active) in test [5] (setting [8]); 45.8% in test [5] (at 50.0 µM); 62% in test [6] (setting [7]); 98% (active) in test [6] (setting [8]); 74.5% (active) in test [6] (at 50.0 µM).
`CCNc1nnnn1CC`: the growth inhibition in test [1] (setting [7]) was -37%; in test [1] (setting [8]) it was 1%; in test [1] (at 50.0 µM), -2.5%; in test [2] (setting [7]) it was -2%; in test [2] (setting [8]), -2%; in test [2] (at 50.0 µM), 2.1%. For the same compound, the growth inhibition in test [3] (setting [7]) was 0%; in test [3] (setting [8]) it was 5%; in test [3] (at 50.0 µM) it was -5.35%; in test [4] (setting [7]), 2%; in test [4] (setting [8]) it was 4%; in test [4] (at 50.0 µM), 12.3%. Also, the growth inhibition in test [5] (setting [7]) was -1%; in test [5] (setting [8]), -2%; in test [5] (at 50.0 µM) it was 22.9%; in test [6] (setting [7]), 6%; in test [6] (setting [8]), 18%; in test [6] (at 50.0 µM), 2.8%.

The values above are taken from PubChem BioAssay (NCI).
